Structures can show the parent of a compound that is named as a salt.

This note sets out measurements from the supplement of paper PMC9135407.

This experiment deals with primary human hepatic stellate cells (donor 1). Briefly: PSMB2 reference mRNA level vs DMSO (fold); higher = more PSMB2 expression. The settings on record: 48 h. Here is the method: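 Secondary qRT-PCR screen in primary human HSCs (donor 1), 384-well plates, with compounds dispensed in quadruplicate and incubated for 48 h. Cells-to-CT lysates were used for multiplexed TaqMan qPCR of ACTA2 or COL1A1 with PSMB2 as reference. Fold changes versus DMSO come from a linear model (Ct_gene ~ Ct_PSMB2 + plate + chemical). A hit is defined as COL1A1 and ACTA2 FC <0.5 (FDR <0.05) with PSMB2 between 0.2 and 2.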
Turning to `CC[C@H]1CN2CCc3cc(OC)c(OC)cc3[C@@H]2C[C@@H]1C[C@H]1NCCc2cc(OC)c(OC)cc21` [Emetine] (12.0333 µM), the “PSMB2 reference mRNA level” value came out at 0.628.

Take `C[C@]12CC[C@H](O)C[C@H]1CC[C@@H]1[C@@H]2CC[C@]2(C)[C@@H](C3=CC(=O)OC3)CC[C@]12O` [Digitoxigenin] (33.3333 µM): the “PSMB2 reference mRNA level” value was 0.954. With `CO[C@H]1CC[C@@H](O[C@H]2C[C@H]([C@]3(C)CC[C@]4(C[C@H](O)[C@@H](C)[C@@H]([C@@H](C)/C=C(\C)C(=O)[C@H](C)C[C@H](C)C(=O)O)O4)O3)O[C@]3(O[C@@H]([C@H]4O[C@@](O)(CO)[C@H](C)C[C@@H]4C)C[C@@H]3C)[C@@H]2C)O[C@@H]1C` [Nanchangmycin] (11.1 µM), the “PSMB2 reference mRNA level” value came out at 0.936.

`CCN(CC)CCO[C@H]1CC[C@@]2(C)C(=CC[C@@H]3[C@@H]2CC[C@]2(C)C(=O)CC[C@@H]32)C1` (33.3333 µM): the “PSMB2 reference mRNA level” value turned out to be 0.278. The same measure for `Fc1cc(F)c2c(c1)[C@H]1C=CC[C@H]1C(c1cccnc1)N2` (some centres undefined) [Golgicide A] (33.3333 µM): 0.431; for `CC(C(=O)OC1CC2CCC(C1)N2C)c1ccc(Br)cc1` (centres undefined) [PG-9 maleate] (33.3333 µM): 1.01. The same measure for `C[C@@H]1O[C@@H](O[C@H]2C[C@@H](O)[C@]3(CO)[C@H]4[C@H](O)C[C@]5(C)[C@@H](C6=CC(=O)OC6)CC[C@]5(O)[C@@H]4CC[C@]3(O)C2)[C@H](O)[C@H](O)[C@H]1O` [Ouabain] (33.3333 µM): 1.24. Consider `COc1ccc2c(c[n+](C)c3c4cc5c(cc4ccc23)OCO5)c1OC` (6.66667 µM), for which the “PSMB2 reference mRNA level” value came to 0.187. The same measure for `CC1=C(CC/C(C)=C/CCC2=CC[C@H](C3=CC(=O)O[C@H]3O)O[C@H]2O)C(C)(C)CCC1` [Manoalide] (40 µM): 1.84; for `CN(C(=O)Cc1ccc(Cl)c(Cl)c1)[C@H](CN1CCCC1)c1ccccc1` [ICI-199,441 hydrochloride] (33.3333 µM): 0.128. The same measure for `CCCCCCCCCCCCCC(=O)O[C@@H]1[C@@H](C)[C@@]2(O)[C@@H](C=C(CO)C[C@]3(O)C(=O)C(C)=C[C@@H]23)[C@@H]2C(C)(C)[C@]12OC(C)=O` [Phorbol 12-myristate 13-acetate] (27.0333 µM): 0.829; for `COc1ccc2[nH]cc(C3=CCNCC3)c2c1` (33.3333 µM): 1.01. As to `C[C@H](N)Cn1ccc2cc(F)c(Cl)cc21` [Ro 60-0175 fumarate] (33.3333 µM), the “PSMB2 reference mRNA level” value amounted to 0.297. Under `O=c1[nH]c2ccccc2n1C1CCN(CCCC(c2ccc(F)cc2)c2ccc(F)cc2)CC1` [Pimozide] (33.3333 µM) stands 0.0111. The same measure for `CC1=NCCc2c1[nH]c1cc(O)ccc21` [Harmalol hydrochloride dihydrate] (24.4333 µM): 0.715; for `O=[N+]([O-])/C=C/c1ccc2c(c1)OCO2` (3.7 µM): 1; for `CN1[C@@H]2CC[C@H]1C[C@@H](OC(c1ccc(F)cc1)c1ccc(F)cc1)C2` [3 α-Bis-(4-fluorophenyl) methoxytropane hydrochloride] (33.3333 µM): 0.247.

With `O=C1C2CCN(CC2)C1(CO)CO` (90 µM), the “PSMB2 reference mRNA level” value was 0.115. Under `CC1=C(O)C(=O)C=C2C1=CC=C1[C@@]2(C)CC[C@@]2(C)[C@@H]3C[C@](C)(C(=O)O)CC[C@]3(C)CC[C@]12C` [Celastrol] (3.33333 µM) stands 0.633.
